This is a sample that favours compounds with a hit; in the whole collection about 2.2% have one here.
KLF5 inhibitor – KLF5 expression inhibitors, primary screen, DLD-1 cells, luminescence; inhibition, % at 5 µM; actives 0.23% (n = 290,000); DLD-1 KLF5 promoter-luciferase reporter;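 active = inhibition above a per-plate limit of that plate's mean compound inhibition plus 3 SD, cut at about 60% in these data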;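 note: 0% = DMSO wells and 100% = LY294002 at 200 µM; higher means less KLF5 promoter-driven luciferase light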
IEC-6 cytotox – cytotoxicity in IEC-6 intestinal epithelial cells, primary screen, cytotoxicity control for KLF5 inhibitor project, cell-based, luminescence. IEC-6 cytotoxicity, luminescence viability. inhibition, % at 5 µM. actives 0.78% (n = 290,000);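 note: 0% = plate median of test compound wells and 100% = cytotoxic reference compound wells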
APP transl inh – inhibitors of APP translation via 5'UTR reporter, primary screen, APP 5'UTR luciferase, SH-SY5Y cells | SH-SY5Y APP 5'UTR-luciferase reporter, luminescence | inhibition, % at 2 µM | actives 0.82% (n = 190,000) | AID 1285, 2008;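 active = inhibition above a set limit, derived from the sample mean plus 3 SD, cut at about 45% in these data; inconclusive = one replicate passes the limit while the other fails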
aSyn UTR inh – MLPCN primary screen, SNCA 5' untranslated region | alpha-synuclein 5'UTR reporter, inhibitor activity | inhibition, % (tested at 7.5 µM) | AID 1813, 2009 | actives 0.82% (n = 300,000); in the data active = inhibition above about 60%; inconclusive = no clear call, values can overlap the other calls;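 note: H4 neuroglioblastoma cells stably carrying SNCA 5'UTR luciferase fusion; 0% = DMSO wells and 100% = positive control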
Ba/F3 V617F tox – reduced viability of JAK2V617F-dependent Ba/F3 cells, primary screen, JAK2V617F inhibitor project, cell-based, Ba/F3 EpoR-JAK2V617F, luminescence. ATP luminescence. inhibition, % at 5.6 µM. actives 1.1% (n = 220,000). AID 1446, 2008;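 active = inhibition above the campaign mean plus 3 SD over all tested compounds, cut at about 24% in these data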;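 note: cytokine-independent growth of Ba/F3 cells driven by EpoR plus mutant JAK2; 0% = DMSO-treated cells and 100% = JAK inhibitor I control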
BaF3 parental – parental Ba/F3 cell viability inhibition, counter-screen for JAK2V617F inhibitor project, murine pro-B, CellTiter-Glo luminescence | CellTiter-Glo ATP luminescence | inhibition, % at 5.6 µM | actives 1.1% (n = 220,000);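 active = inhibition above a per-campaign cutoff, the mean inhibition of all tested compounds plus 3 SD, cut at about 27% in these data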;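 note: 0% = DMSO wells and 100% = JAK Inhibitor I control wells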
IEC-6 tox confirm – cytotoxic compounds in IEC-6 epithelial cells, confirmation, cytotoxicity control, cell-based, luminescence; inhibition, % at 5 µM; actives 63% (n = 1,900); shares compounds with IEC-6 cytotox; IEC-6 rat intestinal epithelial viability;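 note: 0% = vehicle and 100% = reference cytotoxic drug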
The depositor's hits bear a star; ? = inconclusive; nt = no result given. Cut-off read from the data, not from the text of the source, unless noted: active = inhibition above about 22%; inactive = the rest.

SMILES	KLF5 inhibitor	IEC-6 cytotox	APP transl inh	aSyn UTR inh	Ba/F3 V617F tox	BaF3 parental	IEC-6 tox confirm
Cc1cccc(/C=C(\c2nc3ccccc3[nH]2)S(=O)(=O)c2ccccc2)c1	-7	25*	12	-118	1	5	32*
O=C(COc1ccc(F)cc1Cl)Nc1ccc(S(=O)(=O)Nc2nccs2)cc1	nt	nt	nt	-15	nt	nt	nt
O=c1c2ccccc2nc(SCCN2CCCCC2)n1CCc1ccccc1	-11	22*	12	-50	8	12	9
COc1ccc(C(=O)C2CCCN(C(=O)CCc3scnc3C)C2)c(C)c1 (centres undefined)	3	0	4	-5	5	11	nt
Cc1ccc(C(=O)CCC(=O)Nc2ccccc2C)c(C)c1	-9	5	nt	1	nt	nt	nt
CNC[C@@H](Cc1ccccc1)NC[C@@H](CC1CCCCC1)NCCCc1ccccc1	-18	102*	nt	125*	nt	nt	71*
Cc1ccc2c(CN(C)Cc3cccc(F)c3)cc(=O)oc2c1C	-28	41*	nt	-14	nt	nt	24*
CC(=O)c1c2c3c(c(Br)ccc3n(C)c1=O)C(=O)c1ccccc1-2	-19	44*	nt	-17	nt	nt	-4
CCOc1ccccc1C1CC(=O)Nc2cc(C)c(C)cc21 (centres undefined)	11	42*	nt	34	nt	nt	26*
c1csc(-c2nc3c4ccccc4c4ccccc4c3[nH]2)c1	-14	24*	7	-73	8	10	23*
Cn1nc([N+](=O)[O-])nc1Sc1nnc(-c2ccccc2)o1	27	68*	95*	92*	92*	76*	68*
CCOc1cc(CNCCc2ccc(S(N)(=O)=O)cc2)ccc1OCc1ccc(Cl)cc1	25	24*	18	98*	14	18	12
Clc1ccc(OCCN2CCN(c3ncnc4sccc34)CC2)cc1	6	26*	15	-4	66*	73*	10
COc1cc2ncnc(NCc3ccccc3Cl)c2cc1OC	4	22*	11	6	3	5	36*
COC(=O)c1ccc(CN2C(=O)NC(Cc3c[nH]c4ccccc34)C2=O)cc1 (centres undefined)	-45	2	nt	-95	nt	nt	nt
O=C(C(Cl)Cl)N1c2ccccc2OCC1c1ccccc1 (centres undefined)	5	37*	-2	-42	6	9	15
COc1ccc(CNCc2cccc3ccccc23)cc1	-52	-3	nt	7	nt	nt	nt
CCCC(=O)NC(c1ccccc1)c1ccc2cccnc2c1O (centres undefined)	89*	42*	nt	65*	nt	nt	66*
N#C/C(=C\c1ccccn1)c1ccccn1	-46	28*	nt	-51	nt	nt	17
Cc1cc(C)c(C(=O)CSc2nc3ccccc3c(=O)[nH]2)cc1C	-54	71*	4	13	-2	7	52*
O=[N+]([O-])c1cccnc1S(=O)(=O)c1ccccc1	20	41*	nt	-7	nt	nt	9
Cc1ccc(-n2nc(C)c3c(C)c(CCC(=O)NCC4CCCO4)c(=O)n(C)c32)cc1 (centres undefined)	-18	4	nt	6	nt	nt	nt
CCN(CC)c1ccc(N=Cc2ccc(N(CC)CC)cc2O)cc1	-32	-3	10	-20	1	7	nt
CCc1nnc(NC(=O)c2ccc(OC)cc2)s1	-34	36*	-129	21	-1	7	2
COc1ccc(Cl)cc1NC(=O)CN(C)CC(=O)Nc1cc(OC)c(OC)c(OC)c1	54	40*	nt	4	nt	nt	33*
SMILES	KLF5 inhibitor	IEC-6 cytotox	APP transl inh	aSyn UTR inh	Ba/F3 V617F tox	BaF3 parental	IEC-6 tox confirm
O=C(c1ccc(Cl)cc1)N(Cc1ccco1)C1CCS(=O)(=O)C1 (centres undefined)	15	-1	nt	-17	nt	nt	nt
COc1cccc(CNC(=O)CCCn2nc(C)n3c(cc4sccc43)c2=O)c1	-12	-6	nt	-2	nt	nt	nt
O=C(Nc1ccc(Oc2ccc(NC(=O)Nc3ccccc3Cl)cc2)cc1)Nc1ccccc1Cl	1	15	nt	-6	-2	1	-2
COC(=O)c1c(NC(=O)c2ccc([N+](=O)[O-])o2)sc2c1CCN(C(C)C)C2	0	96*	nt	105*	nt	nt	60*
Cc1occc1C(=O)N/N=C/c1ccc(-c2ccccc2)cc1	-15	28*	nt	-29	nt	nt	31*
COc1cc(-c2noc(C)c2-c2ccc3[nH]ccc3c2)cc(OC)c1OC	41	89*	nt	-11	nt	nt	60*
O=C1C=C(Nc2ccc(Cl)cc2Cl)CC(c2ccco2)C1 (centres undefined)	30	54*	13	17	21	47*	48*
CCOc1ccc(C(=O)N/N=C(\c2ccccc2)c2ccccn2)cc1	19	26*	72*	46	86*	80*	68*
COC(=O)c1sc(NC(=O)c2ccc([N+](=O)[O-])o2)c(C#N)c1C	-8	22*	nt	-45	1	2	26*
O=C(N/N=C\c1cccc(Cl)c1)c1n[nH]c2c1CCCC2	-90	4	-156	-152	1	7	nt
Cc1ccc(F)cc1CNC(=O)C1CCC(=O)N(CC2CCCCC2)C1 (centres undefined)	-25	3	nt	7	nt	nt	nt
Cc1cccc(NC(=O)c2ccccc2O)c1C	-170	4	-56	-174	4	3	nt
O=C1C(Cl)=C(NCCN2CCOCC2)C(=O)c2ccccc21	-13	33*	nt	-36	nt	nt	19
FC(F)(F)c1cccc(N2CCN(C3CC4CCC3C4)CC2)c1 (centres undefined)	-18	-1	nt	-4	nt	nt	nt
CC(=O)N(/N=C/c1ccc([N+](=O)[O-])o1)c1nc2ccccc2c(=O)n1-c1ccccc1	14	55*	nt	-61	5	4	8
O=C(NCCN1CCOCC1)c1cc(Cl)ccc1Cl	-22	2	nt	6	nt	nt	nt
Cn1ccnc1/C(=N\NC(=O)c1ccccc1)c1cccc([N+](=O)[O-])c1	1	2	-11	13	-4	-1	nt
Cc1cc(C(=O)Nc2ccccc2C)n(-c2ccccc2)n1	-4	-3	nt	1	nt	nt	nt
CC(NC(=O)CCNS(=O)(=O)c1ccc2c(c1)oc(=O)n2C)c1ccccc1 (centres undefined)	-29	-8	nt	3	nt	nt	nt
O=C(Nc1cc(S(=O)(=O)N2CCOCC2)ccc1-n1cncn1)c1ccc(Cl)cc1	-34	-5	nt	-8	-3	-1	nt
Cc1ccc(CNC(=O)CCc2c(C)nn(-c3ccc(N4CCOCC4)nn3)c2C)cc1	-19	-4	nt	-3	nt	nt	nt

Compound activity (PubChem)
